Data reported in paper PMC7862700, “An all-to-all approach to the identification of sequence-specific readers for epigenetic DNA modifications on cytosine”.

Legend:
Assay in all cases: DAPPL (digital affinity profiling via proximity ligation, sequencing); 10 mM Tris-HCl pH 7.5, 50 mM NaCl, 1 mM DTT, 4% glycerol, room temperature, 30 min; GST-TFs on glutathione beads, 16-mer random dsDNA library, 0.1% formaldehyde crosslink after washing; high values mean tight binding
Conditions in all cases: protein: recombinant; tags: N-terminal GST; dsDNA, one strand shown
FLI1 = target: T1, FLI1 (Homo sapiens, UniProt Q01543 1-452)
T1 sequence: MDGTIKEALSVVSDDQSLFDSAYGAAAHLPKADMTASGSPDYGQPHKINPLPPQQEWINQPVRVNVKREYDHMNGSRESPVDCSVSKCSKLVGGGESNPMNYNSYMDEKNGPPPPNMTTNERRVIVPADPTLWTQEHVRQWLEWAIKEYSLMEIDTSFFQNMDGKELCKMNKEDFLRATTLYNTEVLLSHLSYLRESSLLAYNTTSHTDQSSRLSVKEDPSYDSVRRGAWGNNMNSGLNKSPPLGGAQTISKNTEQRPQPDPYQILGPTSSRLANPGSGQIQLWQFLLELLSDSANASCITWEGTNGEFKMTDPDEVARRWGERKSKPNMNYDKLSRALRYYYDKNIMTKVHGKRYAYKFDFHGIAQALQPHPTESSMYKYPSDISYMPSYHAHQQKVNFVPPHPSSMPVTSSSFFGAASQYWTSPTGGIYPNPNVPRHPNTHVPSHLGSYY
How it was run: (§1)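 Beads coated with glutathione captured GST-fused human transcription factors that had been expressed in yeast, and the factors were then given DNA barcodes and pooled with a tag-only sample. The pools were incubated with 200 nmole of a random double-stranded 16-mer DNA library in Tris/NaCl/DTT/glycerol buffer for 30 min at room temperature, washed, crosslinked with 0.1% formaldehyde and proximity-ligated with BsaI/T4 ligase at 37 °C for 1 h. PCR amplification and Illumina NextSeq500 sequencing came last. Binding signal is each hexamer's read frequency for a factor divided by its frequency for the tag-only sample.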

ELK1 = target: T2, ELK1 (Homo sapiens, UniProt P19419 1-428)
T2 sequence: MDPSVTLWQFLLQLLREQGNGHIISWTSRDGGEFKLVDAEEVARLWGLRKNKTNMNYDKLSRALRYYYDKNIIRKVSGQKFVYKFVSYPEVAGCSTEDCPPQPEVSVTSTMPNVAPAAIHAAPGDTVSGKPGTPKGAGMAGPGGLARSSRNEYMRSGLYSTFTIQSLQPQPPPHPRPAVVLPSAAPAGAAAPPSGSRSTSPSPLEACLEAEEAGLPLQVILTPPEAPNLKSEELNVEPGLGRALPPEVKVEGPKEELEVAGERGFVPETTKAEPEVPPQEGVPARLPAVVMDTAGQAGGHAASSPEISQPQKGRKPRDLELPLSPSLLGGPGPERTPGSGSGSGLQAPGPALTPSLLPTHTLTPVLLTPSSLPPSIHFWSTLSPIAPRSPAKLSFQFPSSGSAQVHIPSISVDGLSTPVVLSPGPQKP
How it was run: as §1

GABPA = target: T3, GABPA (Homo sapiens, UniProt Q06546 1-454)
T3 sequence: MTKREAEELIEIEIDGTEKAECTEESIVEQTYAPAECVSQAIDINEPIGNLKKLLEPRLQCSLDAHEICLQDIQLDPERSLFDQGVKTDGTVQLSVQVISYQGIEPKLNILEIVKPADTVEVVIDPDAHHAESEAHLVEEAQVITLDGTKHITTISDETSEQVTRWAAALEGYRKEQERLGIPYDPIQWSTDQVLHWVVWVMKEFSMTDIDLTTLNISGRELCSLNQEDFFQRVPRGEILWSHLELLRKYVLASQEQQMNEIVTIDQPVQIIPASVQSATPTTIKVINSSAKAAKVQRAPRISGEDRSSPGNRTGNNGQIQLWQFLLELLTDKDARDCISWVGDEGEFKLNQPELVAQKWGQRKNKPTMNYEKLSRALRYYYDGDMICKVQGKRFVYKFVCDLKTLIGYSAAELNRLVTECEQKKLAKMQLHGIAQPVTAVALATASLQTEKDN
How it was run: as §1

ERG = target: T4, ERG (Homo sapiens, UniProt P11308 1-479)
T4 sequence: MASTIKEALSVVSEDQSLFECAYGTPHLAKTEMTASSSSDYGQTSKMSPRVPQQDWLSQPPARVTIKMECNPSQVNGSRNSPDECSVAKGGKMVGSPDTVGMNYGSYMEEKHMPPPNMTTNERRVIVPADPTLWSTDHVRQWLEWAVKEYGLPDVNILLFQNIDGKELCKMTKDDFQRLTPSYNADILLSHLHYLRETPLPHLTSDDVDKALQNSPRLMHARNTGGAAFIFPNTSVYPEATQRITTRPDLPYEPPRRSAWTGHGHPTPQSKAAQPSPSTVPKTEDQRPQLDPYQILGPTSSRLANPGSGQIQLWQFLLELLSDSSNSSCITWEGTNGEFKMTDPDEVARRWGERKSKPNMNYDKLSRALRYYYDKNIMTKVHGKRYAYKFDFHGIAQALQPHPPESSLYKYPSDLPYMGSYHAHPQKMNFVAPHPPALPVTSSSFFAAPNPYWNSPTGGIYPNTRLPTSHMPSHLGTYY
How it was run: as §1

ELF1 = ELF1 (Homo sapiens, UniProt P32519 1-619)
ELF1, sequence (P32519 whole entry): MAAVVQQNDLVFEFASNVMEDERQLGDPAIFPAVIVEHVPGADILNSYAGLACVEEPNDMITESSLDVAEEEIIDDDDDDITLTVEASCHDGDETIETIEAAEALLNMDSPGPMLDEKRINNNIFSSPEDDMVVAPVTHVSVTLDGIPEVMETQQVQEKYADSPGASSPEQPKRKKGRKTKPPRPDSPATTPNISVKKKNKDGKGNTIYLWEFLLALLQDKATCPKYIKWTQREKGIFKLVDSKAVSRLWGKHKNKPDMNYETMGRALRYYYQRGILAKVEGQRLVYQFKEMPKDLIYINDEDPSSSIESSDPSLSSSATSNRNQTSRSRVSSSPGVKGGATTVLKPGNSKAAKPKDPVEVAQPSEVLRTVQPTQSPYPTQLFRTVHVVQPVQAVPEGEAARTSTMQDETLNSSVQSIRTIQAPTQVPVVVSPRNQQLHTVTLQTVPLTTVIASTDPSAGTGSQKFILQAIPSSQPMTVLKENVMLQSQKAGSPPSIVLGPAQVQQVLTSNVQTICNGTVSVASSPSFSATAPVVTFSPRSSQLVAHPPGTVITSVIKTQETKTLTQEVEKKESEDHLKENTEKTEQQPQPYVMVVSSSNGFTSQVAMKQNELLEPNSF
How it was run: as §1

EHF = target: T5, EHF (Homo sapiens, UniProt Q9NZC4 1-300)
T5 sequence: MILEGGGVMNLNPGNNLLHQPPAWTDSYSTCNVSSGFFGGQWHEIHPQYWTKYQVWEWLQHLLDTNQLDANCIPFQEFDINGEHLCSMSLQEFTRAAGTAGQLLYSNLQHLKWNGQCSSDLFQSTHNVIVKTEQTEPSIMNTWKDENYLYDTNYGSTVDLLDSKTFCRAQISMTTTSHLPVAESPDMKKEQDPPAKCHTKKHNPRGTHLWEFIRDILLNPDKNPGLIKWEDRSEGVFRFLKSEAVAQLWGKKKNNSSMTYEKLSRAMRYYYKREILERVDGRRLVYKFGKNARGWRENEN
How it was run: as §1

SPI1 = SPI1 (Homo sapiens, UniProt P17947 1-270)
How it was run: as §1

SPIB = SPIB (Homo sapiens, UniProt Q01892 1-262)
SPIB, sequence (Q01892 whole entry): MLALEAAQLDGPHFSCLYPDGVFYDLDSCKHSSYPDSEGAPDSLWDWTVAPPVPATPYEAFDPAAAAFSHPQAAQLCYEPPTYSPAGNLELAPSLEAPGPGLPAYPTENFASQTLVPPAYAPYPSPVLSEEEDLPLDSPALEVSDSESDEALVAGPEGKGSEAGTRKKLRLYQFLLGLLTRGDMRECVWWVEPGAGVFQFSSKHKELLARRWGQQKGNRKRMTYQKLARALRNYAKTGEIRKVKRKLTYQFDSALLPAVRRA
How it was run: as §1

ELK3 = target: T6, ELK3 (Homo sapiens, UniProt P41970 1-407)
T6 sequence: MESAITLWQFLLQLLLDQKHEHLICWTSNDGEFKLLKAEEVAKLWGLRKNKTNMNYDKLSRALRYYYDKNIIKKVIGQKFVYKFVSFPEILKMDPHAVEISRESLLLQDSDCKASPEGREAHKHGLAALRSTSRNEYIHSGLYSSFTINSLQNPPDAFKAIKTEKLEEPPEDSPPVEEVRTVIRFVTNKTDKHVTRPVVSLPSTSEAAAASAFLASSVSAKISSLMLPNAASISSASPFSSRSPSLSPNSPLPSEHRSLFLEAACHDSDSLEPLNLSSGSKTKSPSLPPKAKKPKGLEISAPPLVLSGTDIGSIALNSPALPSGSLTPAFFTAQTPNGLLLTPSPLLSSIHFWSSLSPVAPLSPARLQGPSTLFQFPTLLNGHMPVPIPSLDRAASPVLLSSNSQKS
How it was run: as §1

Row | Sequence | binding signal (FLI1) | binding signal (ELK1) | binding signal (GABPA) | binding signal (ERG) | binding signal (ELF1) | binding signal (EHF) | binding signal (SPI1) | binding signal (SPIB) | binding signal (ELK3)
1 | TATGAT | 1.21 fold enrichment (6-mer frequency, TF over GST control) | 1.18 fold enrichment (6-mer frequency, TF over GST control) | 1.22 fold enrichment (6-mer frequency, TF over GST control) | 1.2 fold enrichment (6-mer frequency, TF over GST control) | 1.24 fold enrichment (6-mer frequency, TF over GST control) | 1.27 fold enrichment (6-mer frequency, TF over GST control) | 1.18 fold enrichment (6-mer frequency, TF over GST control) | 1.23 fold enrichment (6-mer frequency, TF over GST control) | 1.23 fold enrichment (6-mer frequency, TF over GST control)
2 | CCTCCT | 1.72 fold enrichment (6-mer frequency, TF over GST control) | 1.45 fold enrichment (6-mer frequency, TF over GST control) | 1.57 fold enrichment (6-mer frequency, TF over GST control) | 1.45 fold enrichment (6-mer frequency, TF over GST control) | 1.5 fold enrichment (6-mer frequency, TF over GST control) | 1.42 fold enrichment (6-mer frequency, TF over GST control) | 1.7 fold enrichment (6-mer frequency, TF over GST control) | 1.61 fold enrichment (6-mer frequency, TF over GST control) | 1.48 fold enrichment (6-mer frequency, TF over GST control)
3 | GCTCCA | 1.23 fold enrichment (6-mer frequency, TF over GST control) | 1.17 fold enrichment (6-mer frequency, TF over GST control) | 1.33 fold enrichment (6-mer frequency, TF over GST control) | 1.18 fold enrichment (6-mer frequency, TF over GST control) | 1.2 fold enrichment (6-mer frequency, TF over GST control) | 1.19 fold enrichment (6-mer frequency, TF over GST control) | 1.28 fold enrichment (6-mer frequency, TF over GST control) | 1.3 fold enrichment (6-mer frequency, TF over GST control) | 1.17 fold enrichment (6-mer frequency, TF over GST control)
4 | TCCGCC | 1.57 fold enrichment (6-mer frequency, TF over GST control) | 1.61 fold enrichment (6-mer frequency, TF over GST control) | 1.53 fold enrichment (6-mer frequency, TF over GST control) | 1.69 fold enrichment (6-mer frequency, TF over GST control) | 1.7 fold enrichment (6-mer frequency, TF over GST control) | 1.73 fold enrichment (6-mer frequency, TF over GST control) | 1.48 fold enrichment (6-mer frequency, TF over GST control) | 1.54 fold enrichment (6-mer frequency, TF over GST control) | 1.86 fold enrichment (6-mer frequency, TF over GST control)
5 | GTAAAT | 1.02 fold enrichment (6-mer frequency, TF over GST control) | 1.09 fold enrichment (6-mer frequency, TF over GST control) | 1.21 fold enrichment (6-mer frequency, TF over GST control) | 1.14 fold enrichment (6-mer frequency, TF over GST control) | 1.16 fold enrichment (6-mer frequency, TF over GST control) | 1.15 fold enrichment (6-mer frequency, TF over GST control) | 1.22 fold enrichment (6-mer frequency, TF over GST control) | 1.18 fold enrichment (6-mer frequency, TF over GST control) | 1.16 fold enrichment (6-mer frequency, TF over GST control)
6 | TATCCA | 1.3 fold enrichment (6-mer frequency, TF over GST control) | 1.36 fold enrichment (6-mer frequency, TF over GST control) | 1.3 fold enrichment (6-mer frequency, TF over GST control) | 1.22 fold enrichment (6-mer frequency, TF over GST control) | 1.29 fold enrichment (6-mer frequency, TF over GST control) | 1.26 fold enrichment (6-mer frequency, TF over GST control) | 1.27 fold enrichment (6-mer frequency, TF over GST control) | 1.36 fold enrichment (6-mer frequency, TF over GST control) | 1.37 fold enrichment (6-mer frequency, TF over GST control)
7 | GCGCTT | 1.31 fold enrichment (6-mer frequency, TF over GST control) | 1.36 fold enrichment (6-mer frequency, TF over GST control) | 1.32 fold enrichment (6-mer frequency, TF over GST control) | 1.24 fold enrichment (6-mer frequency, TF over GST control) | 1.31 fold enrichment (6-mer frequency, TF over GST control) | 1.31 fold enrichment (6-mer frequency, TF over GST control) | 1.2 fold enrichment (6-mer frequency, TF over GST control) | 1.45 fold enrichment (6-mer frequency, TF over GST control) | 1.31 fold enrichment (6-mer frequency, TF over GST control)
